Test results taken from PubChem BioAssay (NCATS).
Results filed as inconclusive are left out. The source made the active and inactive calls. The call rests on the fitted dose curve; in most records, active means well fitted cell-killing curve with a large enough effect; inconclusive means small, poorly fitted or top-dose-only effect, or effect the other way; inactive means no such curve, though single readings can be large or run the other way.

Assay: qHTS of pediatric cancer cell lines to identify multiple opportunities for drug repurposing: Confirmatory screen for SJ-GBM2 cells (AID 1347116);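 further: 48 hour compound exposure; nearly all actives have a fitted effect of over 60% in size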
Conditions: SJ-GBM2 glioblastoma cells, viability; series mostly up to 45.9 µM
Excerpt: Drug repurposing or repositioning has been offered as a strategy for drug development in oncology programs. This approach has special potential for childhood cancers and other rare or orphan diseases, where the expected return on new drug development has been a disincentive to pharmaceuticals.
In this project we exploit the poly-pharmacology of drugs to discover new indications via phenotypic screening of a panel of 19 well-characterized cell lines derived from solid tumors seen in children and adolescents. The goal is to identify approved drugs with previously unrecognized anticancer properties that has the potential to reveal new mechanisms and biological processes involved in carcinogenesis or drug resistance. We employed a titration-based paradigm (quantitative high-throughput screening or qHTS), where all compounds were tested at multiple concentrations for their effect on cell viability. Concentration-response curves (CRCs) were derived directly from the primary screen, and both potency and efficacy values were used to identify compounds with robust bioactivity profiles. We screened the NIH Chemical Genomics Center (NCGC) Pharmaceutical Collection (NPC) and Mechanism Interrogation Plate (MIPE) small molecule collections of approved and investigational compounds against these cell lines; and measured metabolically active cells after 48 hours of compound treatment as a proxy for cell viability.
Assay Submitter: Nathalia J. Martinez, National Center for Advancing Translational Sciences, National Institutes of Health, Rockville, MD, USA; email: natalia.martinez@nih.gov
[1] Shen, M et al. Quantitative high-throughput phenotypic screening of pediatric cancer cell lines identifies multiple opportunities for drug repurposing. Oncotarget 2017 Dec 19;9(4):4758-4772. PMID 29435139.
The cells were obtained from University of North Carolina (UNC), Pediatric Preclinical Testing Program (PPT), and Coriell Institute (CI).
qHTS cell viability assay:
Cells were assayed in growth media at a density of 500-1,000 cells/well. Five microliters of cells were dispensed into 1,536-well, white, solid-bottom, TC-treated plates (Greiner Bio One) using a multidrop dispenser and incubated at 37 degrees C, 5% CO2, under a humidified atmosphere for 5 hours. Twenty-three nanoliters of compounds and controls (neutral control DMSO or positive control bortezomib at final concentration of 2.3 µM) were subsequently transferred by Kalypsys pintool. For primary screens, the MIPE collection was tested at 11-point dilutions (final concentrations range from 0.78 nM to 46 µM) and the NPC collection at 8-point dilutions (final concentrations range from 0.59 nM to 46 µM). Compounds tested in follow-up screens were assayed at 11-point dilutions. Cells were incubated for 48 hours, followed by addition of 3 uL of CellTiter-Glo (Promega). After a 15 min incubation at room temperature, samples were analyzed for luminescence intensity using a ViewLux High-throughput CCD imager equipped with clear filters.
Potency means the concentration at half of the fitted maximal effect.

Row | Structure (SMILES) | Potency
1 | CC(C)N[C@@H]1CCn2c(=O)[nH]c3cccc(c32)[C@@H]1O | inactive
2 | COc1cc([C@@H]2c3cc4c(cc3[C@@H](O)C3COC(=O)C32)OCO4)cc(OC)c1O (some centres undefined) | inactive
3 | C[C@@H]1O[C@@H](O[C@@H]2C=C3CC[C@@H]4[C@@H](CC[C@]5(C)[C@H](c6ccc(=O)oc6)CC[C@@]45O)[C@@]3(C)CC2)[C@H](O)[C@H](O)[C@H]1O | 0.0585 µM (active)
4 | CC[C@H]1C=CC=CC[C@@H](C)[C@H](O)[C@@](C)(O)C(=O)[C@@H](C)[C@H](O)[C@@H](C)C(=O)[C@@H](C)[C@H](O)[C@@H](C)C=CC(=O)O[C@@H]2[C@@H](C)[C@H](CC1)O[C@]1(CC[C@H](C)[C@H](C[C@@H](C)O)O1)[C@H]2C | 20.8 µM (active)
5 | CC(=Cc1csc(C)n1)[C@@H]1C[C@H]2O[C@@H]2CCC[C@H](C)[C@@H](O)[C@@H](C)C(=O)C(C)(C)[C@@H](O)CC(=O)O1 | 0.104 µM (active)
6 | CC[C@@]1(O)C(=O)OCc2c1cc1n(c2=O)Cc2cc3ccccc3nc2-1 | 0.104 µM (active)
7 | CCC(=O)OC1CCC2C3CCC4=CC(=O)CC[C@@]4(C)C3CC[C@]12C (some centres undefined) | inactive
8 | Cc1c(N)nc([C@H](CC(N)=O)NC[C@@H](N)C(N)=O)nc1C(=O)N[C@H](C(=O)N[C@@H](C)[C@H](O)[C@@H](C)C(=O)N[C@@H](C(=O)NCCc1nc(-c2nc(C(=O)NCCC[S+](C)C)cs2)cs1)[C@@H](C)O)C(O[C@H]1O[C@H](CO)[C@H](O)[C@@H](O)[C@@H]1O[C@H]1O[C@H](CO)[C@@H](O)[C@H](OC(N)=O)[C@H]1O)c1cnc[nH]1 (some centres undefined) | inactive
9 | CC(C)(C)C(O)C(Oc1ccc(Cl)cc1)n1cncn1 (centres undefined) | inactive
10 | CS(=O)(=O)c1ccc(C(=O)C2C(=O)CCCC2=O)c([N+](=O)[O-])c1 | inactive
11 | Cc1ccccc1-n1c(Cn2ncc3c(N)ncnc32)nc2cccc(C)c2c1=O | inactive
12 | C[C@@]12OC(=O)[C@]1([C@@H](O)[C@@H]1C=CCCC1)NC(=O)[C@H]2CCCl | 0.737 µM (active)
13 | CC(C)(O)C=CC(=O)[C@](C)(O)[C@H]1[C@H](O)C[C@]2(C)[C@@H]3CC=C4[C@@H](C=C(O)C(=O)C4(C)C)[C@]3(C)C(=O)C[C@@]12C | 1.65 µM (active)
14 | C[C@H]1CCCC=CC2C[C@H](O)C[C@@H]2[C@H](O)C=CC(=O)O1 (some centres undefined) | 0.208 µM (active)
15 | C[C@]12Cc3cn[nH]c3C[C@@H]1CC[C@@H]1[C@H]2CC[C@@]2(C)[C@H]1CC[C@]2(C)O | inactive
16 | O=c1[nH]c2ccc(Cl)cc2c(N[C@@H]2CN3CCC2CC3)c1-c1nc2ccccc2[nH]1 | 1.04 µM (active)
17 | CC(=O)[O][Hg][c]1ccccc1 | 1.17 µM (active)
18 | CCCN1CCO[C@@H]2c3cc(O)ccc3OC[C@@H]21 | inactive
19 | CC1=C(O)C(=O)C=C2C1=CC=C1[C@@]2(C)CC[C@@]2(C)[C@@H]3C[C@](C)(C(=O)O)CC[C@]3(C)CC[C@]12C | 2.61 µM (active)
20 | Cc1ccccc1-n1c(Cn2cnc3c(N)ncnc32)nc2cccc(C)c2c1=O | inactive
21 | CC[C@@H]1[C@@H](C)O[C@@](O)([C@@H](C)[C@H](O)[C@H](C)[C@H]2OC(=O)C=CC=C[C@@H](C)[C@@H]([C@@H](C)[C@@H](O)[C@H](C)[C@@]3(O)C[C@H](O[C@H]4C[C@H](O)[C@H](O)[C@H](C)O4)[C@H](CC)[C@@H](C)O3)OC(=O)C=CC=C[C@@H]2C)C[C@H]1O[C@H]1C[C@H](O)[C@H](O)[C@H](C)O1 | inactive
22 | CC(C)[C@]12O[C@@H]1[C@@H]1O[C@]13[C@]1(O[C@H]1C[C@@H]1C4=C(CC[C@@]13C)C(=O)OC4)[C@H]2O | 0.0657 µM (active)
23 | COc1ccc2c(c1)CN(C)CC2c1ccc(Cl)c(Cl)c1 (centres undefined) | 1.47 µM (active)
24 | O=C(N[C@H]1CN2CCC1CC2)c1ccc(Cl)cc1 | 0.585 µM (active)
